Reference: PubChem BioAssay AID1159580 (chemical genetic matrix, 2015)
Where “and” joins values, the source holds several entries; their conditions need not be identical. Equal values may be shown once. Out of some 5,500 compounds screened, about 2,000 (36%) were called active. Roughly 18% stayed inconclusive and do not appear here. Cut-off read from the data, not from the text of the source: active = normalized growth mostly below about 0.91 (no sharp cut-off); inconclusive = no clear call, values can overlap the other calls; inactive = mostly above about 0.92. The list shows a part of the results.

Test: chemical genetic growth profiling, strain panel (AID 1159580);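 note: tested at 20 µM; growth read once vehicle control cultures reached saturation at 30 °C; 1 = growth at the plate median or of vehicle wells; lower values mean less growth of the strain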
Conditions: S. cerevisiae deletion strains, growth OD

Measured: normalized growth

COC(=O)C[C@H]1C(C)(C)[C@@H](OC(C)=O)[C@@H]2CC3=C4CC(=O)O[C@@H](c5ccoc5)[C@]4(C)CCC3[C@@]1(C)C2=O (stereo partly specified)
inactive: locus YAL021C, strain ccr4, hits give low values 1.04 | locus YAL026C, strain drs2, hits give low values 0.998 | locus YAL030W, strain snc1, hits give low values 0.996 | locus YBL061C, strain skt5, hits give low values 0.991 | locus YBR009C, strain hhf1, hits give low values 1 | locus YBR021W, strain FUR4, hits give low values 1.01 | locus YBR023C, strain chs3, hits give low values 1 | locus YBR171W, strain sec66, hits give low values 0.996 | locus YBR229C, strain ROT2, hits give low values 0.997 | locus YBR231C, strain swc5, hits give low values 0.971 | locus YBR279W, strain paf1, hits give low values 0.999 | locus YCL011C, strain gbp2, hits give low values 1.01 | locus YCL016C, strain dcc1, hits give low values 1.01 | locus YCL029C, strain bik1, hits give low values 0.998 | locus YCL061C, strain MRC1, hits give low values 0.999 | locus YCL069W, strain vba3, hits give low values 0.984 | locus YCR088W, strain abp1, hits give low values 0.995 | locus YDL005C, strain med2, hits give low values 0.991 | locus YDL035C, strain GPR1, hits give low values 0.986 | locus YDL040C, strain nat1, hits give low values 0.995 | locus YDL074C, strain BRE1, hits give low values 0.996 | locus YDL101C, strain DUN1, hits give low values 1.02 | locus YDL185W, strain tfp1, hits give low values 1.01 | locus YDL192W, strain arf1, hits give low values 0.998 | locus YDR001C, strain nth1, hits give low values 0.997 | locus YDR069C, strain doa4, hits give low values 0.982 | locus YDR101C, strain arx1, hits give low values 0.976 | locus YDR137W, strain rgp1, hits give low values 0.997 | locus YDR159W, strain sac3, hits give low values 0.962 | locus YDR162C, strain NBP2, hits give low values 0.983 | locus YDR195W, strain ref2 0.938 | locus YDR297W, strain sur2, hits give low values 0.983 | locus YDR318W, strain mcm21, hits give low values 0.998 | locus YDR334W, strain swr1, hits give low values 0.99 | locus YDR335W, strain msn5, hits give low values 1 | locus YDR388W, hits give low values 1.01 | locus YDR392W, strain spt3, hits give low values 0.963 | locus YDR502C, strain sam2, hits give low values 1 | locus YEL003W, strain gim4, hits give low values 0.978 | locus YEL037C, strain rad23, hits give low values 0.989 | locus YEL061C, strain CIN8 (second series), hits give low values 0.99 | locus YER015W, strain faa2, hits give low values 1 | locus YER016W, strain bim1, hits give low values 0.995 | locus YER110C, hits give low values 1 | locus YER111C, strain swi4, hits give low values 1 | locus YER155C, strain BEM2 (second series), hits give low values 1.01 | locus YER155C, strain BEM2, hits give low values 0.997 | locus YER167W, strain BCK2, hits give low values 0.998 | locus YFR010W, strain ubp6, hits give low values 0.976 | locus YGL078C, strain dbp3, hits give low values 1.01 | locus YGL086W, strain mad1, hits give low values 1.01 | locus YGL167C, strain pmr1, hits give low values 1.01 | locus YGL173C, strain kem1, hits give low values 0.989 | locus YGL227W, strain vid30, hits give low values 0.993 | locus YGL240W, strain doc1, hits give low values 1 | locus YGL248W, strain PDE1, hits give low values 1 | locus YGL253W, strain hxk2, hits give low values 0.913 | locus YGR078C, strain PAC10, hits give low values 1.01 | locus YGR135W, strain pre9, hits give low values 1.02 | locus YGR252W, strain gcn5, hits give low values 1.01 | locus YHR013C, strain ard1, hits give low values 1.01 | locus YHR027C, strain rpn1, hits give low values 1 | locus YHR030C, strain SLT2, hits give low values 1 and 0.993 | locus YHR079C, strain IRE1 (second series), hits give low values 0.996 | locus YHR079C, strain IRE1, hits give low values 0.992 | locus YHR094C, strain hxt1, hits give low values 1 | locus YHR129C, strain ARP1, hits give low values 1.01 | locus YHR142W, strain chs7, hits give low values 0.988 | locus YHR200W, strain rpn10, hits give low values 1.01 | locus YIL066C, strain RNR3, hits give low values 1.01 | locus YIL073C, strain SPO22, hits give low values 1.02 | locus YIL125W, strain kgd1, hits give low values 0.993 | locus YIR030C, strain dcg1, hits give low values 1 | locus YJL092W, strain hpr5, hits give low values 0.996 | locus YJL095W, strain BCK1 (second series), hits give low values 1.01 | locus YJL095W, strain BCK1, hits give low values 1.04 and 0.984 | locus YJL115W, strain asf1, hits give low values 0.997 | locus YJL129C, strain trk1, hits give low values 0.952 | locus YJL134W, strain LCB3, hits give low values 0.998 | locus YJL154C, strain vps35, hits give low values 0.998 | locus YJL164C, strain tpk1, hits give low values 1.03 | locus YJL166W, strain qcr8, hits give low values 1 | locus YJL168C, strain set2, hits give low values 0.995 | locus YJL187C, strain SWE1 (second series), hits give low values 1.03 | locus YJL187C, strain SWE1, hits give low values 1.01 | locus YJR043C, strain POL32, hits give low values 0.987
